Results on 68 sequences are retold here after PubChem BioAssay AID1508600 (Functional Genomics Laboratory (NCATS/FGL), 2020).

The campaign covered roughly 53,000 sequences. About 3,700 (7%) were called active. The full list was thinned out, with actives kept by preference. A number with no mark means an inactive call.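 The calls were made as follows: active = gene knockdowns whose robust z-score for IL-1 alpha signal is at least 2 or at most -2, so actives lie on both sides; inactive = the rest.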

This test in a line: Components of the Cytosolic LPS Sensing Pathway: Gene Identification via Genome-wide siRNA Screen.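 Also: robust z of the log signal after scaling to non-targeting control siRNA wells of the plate.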 The following applies: RAW264.7 macrophages, IL-1a HTRF, actives lie on both sides, screened at 100 nM (by protocol), cells primed 5 h with Pam3CSK4 first. A digest of the protocol: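 Three distinct siRNAs per gene were tested singly at 100 nM in RAW264.7 macrophages. Following Pam3CSK4 priming and 24 hour LipidA transfection, IL-1a secretion was read by HTRF.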
A general note: Time-resolved FRET reads energy transfer from a long-lived donor to a nearby acceptor.
In the case of GGGUCCUAAGACUAUUGAUTT against Eif4g1, the z-score is 0.274.
For GCACGGCCCUACUUUAUAGTT against Trim33 the value was -1.43; for CCUUAGGUACUCUAAGGAATT against D1Pas1, -0.109.
For the sequence GGCGAGAAAUUCUUCACAUTT against Plxna3, the z-score is -1.51.
Then GGCGACAGCUAAGUGUUGGTT against Gprc5a, with -0.0528; and GGUAGACUGAACUUCAGCATT against Larp6, with -1.31.
As to “GGAACUGUCACAACUGCUATT against Acat3”, the z-score is 3.22 (active).
Then GGAGGACUUUCAGUUAUAUTT against Ogfod3, with 1.32; and GGUCAUUAGUUAUUCCUACTT against Olfr600, with -1.33; and “GGAAACGAUAGCCAAUAUUTT against Scp2d1”, with -1.08.
Regarding GGAUCCUCUGGUAAAGGGATT against Gng11, the z-score was -1.75.
Then CCUUAGGAUCGUCUUAUUATT against Zic2, with 0.619; and GCAUGUUUCUAAACUUAGUTT against Sh3rf2, with -0.432.
For the sequence GGGAUCUUUUACUCAUACUTT against Olfr862, the z-score was -1.95.
As to CCCUAUGCAAUAUCAAAAUTT against Hnrnpa1, the z-score was 1.22.
Turning to CCAGACCUGUGGUAAUCUATT against D3Ertd751e, the z-score was -0.875.
As to GGAGACUUAUAACAUGUUUTT against Habp2, the z-score was 2.19 (active).
For GGCUUAAGUUAGGCAAACUTT against Crtc3 the value was -0.0675.
In the case of CGGAGCAUGAGCCAGAUAUTT against Eipr1, the z-score was -0.266.
For “GGAUGAUGAAGUCAAAUUUTT against Slc26a5” the value was 0.0656; for CCUUGAUACCUUUCCAUGUTT against 9130008F23Rik, -0.68.
Take GGAUGUGACUCAGAUUGGGTT against Tmem171: the z-score is 0.0209.
Regarding GCGAUAUGCCCUAACUGGATT against Mmp24, the z-score was 0.967.
As for CCUCCAGAUAAGAAUGUGCTT against Fnip1, the z-score was -1.34.
For GCGCGACAAAUCGUAGGCUTT against Mamstr, the z-score is -2.13 (active).
In the case of GGUCAUGCUGAUCAGCGACTT against Itfg2, the z-score was -0.564.
On to “GGCAAACCUGCUUUCAUGGTT against Smc5”, for which the z-score was 0.282.
Then CCGCUUUCUUGCCAUUCACTT against Olfr576, with -0.266.
Take GGUAGAAUACCUUCAGAUUTT against Ercc4: the z-score is 2.81 (active).
As for GGGUGGGAGACGAAGAUAATT against Usp17lf, the z-score was -0.12.
As for GGCAGUUCUCCAGUGCUUUTT against Mtss1, the z-score was -1.32.
As for GGAACUGUGAGACUUUUAGTT against Rabgap1, the z-score is 0.532.
Consider GCUUAUAAUGGCAAUAUUGTT against Nvl, for which the z-score was 0.275.
GGAUGAUAUCUCAGUCAUGTT against Sult2a8: the z-score is 0.462.
Turning to GCGUGCAGCCCUCAAUGAATT against Ppp2r5b, the z-score is 0.84.
As to GGUGAGUUCAUGGUUUCCUTT against Txnl4b, the z-score was -0.142.
Regarding GGAACUGGAAGAGAAUGAGTT against Sdc4, the z-score was 0.862.
For the sequence GGUGGUCUGAGAAAUACUCTT against Czib, the z-score was 2.06 (active).
GGGAUCGUCCAGAUCUAAUTT against Apobec3: the z-score was -0.982.
For GGAUGGAGAGAACUACUUATT against Gltpd2 the value was 0.999; for GGUUGUUGAAAAGUCUUUATT against Rasa2, -0.102.
In the case of GGGAUUGUGAAUUUCAUGUTT against Gca, the z-score was 1.3.
As for GGAUCUUCCUGGAUGCCAATT against Hps1, the z-score was -2.61 (active).
On to CGAUGACGGGAAAUAAUUUTT against Snx4, for which the z-score is -0.663.
For the sequence GGACCAAGGCUUGGAUCUUTT against Magea6, the z-score is 0.527.
In the case of GUAUUAUAGACACCUUGCATT against Phip, the z-score is -0.835.
For the sequence GGCACUGCACUUUAACAUATT against Serpinb7, the z-score is -0.402.
For GGGAAAUCCGAUAUUCCCUTT against Lats2, the z-score was 1.1.
On to CGGAUGUGGGCAUUCGUUATT against Fbxl7, for which the z-score was 0.421.
As for GCCAUCGAUGUACUGAGCUTT against Psme2, the z-score was 0.525.
With CCAUCUUGGAGAUCCUGAUTT against Kat5, the z-score is -2.46 (active).
As to GGAGCUGGAAGAGUGGUAUTT against Clta, the z-score is -0.535.
On to GGGAGCUAAUGAGCAAGGATT against Galk1, for which the z-score was 2.5 (active).
In the case of GGAGAAGUAGAUGUAUAUGTT against Prkar1b, the z-score is -1.4.
With GGAGAAAGGUGCUUCCGAUTT against Mrpl19, the z-score is 0.47.
As to GGUCUACGUAGAGGAGCUGTT against Mrpl28, the z-score is 1.04.
As for GCGAUUGUGCUUUUGAGCCTT against Tanc2, the z-score was 1.97.
For the sequence CCUUUUAGCUCUGUGUAUUTT against Gldc, the z-score is -0.0983.
GGAGUGUGAUCAAGUUCAUTT against Eya4: the z-score was 2.16 (active).
On to GGAAACAUAACCUUCAAUGTT against Wdr3, for which the z-score was 1.13.
As for GGAAAUUGGGACUCACAUCTT against Trappc13, the z-score was -0.0912.
With CCUUUAUGGGACACUAUUUTT against Alb, the z-score was 0.588.
For the sequence GGAUGCAGCUAACAAUUACTT against Tuba8, the z-score was 1.05.
Turning to CGUGCCAAUUGAAAAAAACTT against Prkn, the z-score was 1.23.
In the case of “GGUUAAAUCCCUGAUGUAUTT against Ptdss1”, the z-score was -0.613.
In the case of GGCUUAUUAUCAGGAAAUGTT against Plcz1, the z-score was -1.32.
As to CCAUCCCAUAUGUUCCGGUTT against Ptms, the z-score was 0.94.
Then GGCCUACAUUUUAAUUCAGTT against Tmem132c, with -0.167.
